Screening data deposited in PubChem BioAssay by National Center for Advancing Translational Sciences (NCATS).
Shown are actives, neighbours in structure and some others; about 5.2% of the full set was active somewhere.
PK Bst: modulators of Bacillus stearothermophilus pyruvate kinase; purified pyruvate kinase, luminescence ATP production; ribose 5-phosphate activator present at AC10; Potency, µM; hit rate 1.2% among 51,000; in the data active means potency below about 11 µM; inconclusive means mostly about 12 µM to 25 µM;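 the screen sought inhibitors and activators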;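 further: scaled between full activation by ribose 5 phosphate and full inhibition by luteolin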
TSHR agonist: activates the human thyroid stimulating hormone receptor; HEK293-CNG-TSHR cells (CNG channel as cAMP sensor), membrane potential dye, cAMP; Potency, µM (top dose mostly 57.1 µM), inactives show top-dose activation, usual class: activators; hit rate 0.48% among 73,000; P16473; AID 926; active means well fitted activation curve with a large enough effect in the main read-out, with a control signal flat, not every such curve was filed as active; inconclusive means small, poorly fitted or top-dose-only effect, or a change in a side signal; inactive means no such curve, though single readings can be large or run the other way; % of control where 0% means no effect;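 further: the control signal comes from parental cells without the receptor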
Target sequence (P16473 whole entry, looked up): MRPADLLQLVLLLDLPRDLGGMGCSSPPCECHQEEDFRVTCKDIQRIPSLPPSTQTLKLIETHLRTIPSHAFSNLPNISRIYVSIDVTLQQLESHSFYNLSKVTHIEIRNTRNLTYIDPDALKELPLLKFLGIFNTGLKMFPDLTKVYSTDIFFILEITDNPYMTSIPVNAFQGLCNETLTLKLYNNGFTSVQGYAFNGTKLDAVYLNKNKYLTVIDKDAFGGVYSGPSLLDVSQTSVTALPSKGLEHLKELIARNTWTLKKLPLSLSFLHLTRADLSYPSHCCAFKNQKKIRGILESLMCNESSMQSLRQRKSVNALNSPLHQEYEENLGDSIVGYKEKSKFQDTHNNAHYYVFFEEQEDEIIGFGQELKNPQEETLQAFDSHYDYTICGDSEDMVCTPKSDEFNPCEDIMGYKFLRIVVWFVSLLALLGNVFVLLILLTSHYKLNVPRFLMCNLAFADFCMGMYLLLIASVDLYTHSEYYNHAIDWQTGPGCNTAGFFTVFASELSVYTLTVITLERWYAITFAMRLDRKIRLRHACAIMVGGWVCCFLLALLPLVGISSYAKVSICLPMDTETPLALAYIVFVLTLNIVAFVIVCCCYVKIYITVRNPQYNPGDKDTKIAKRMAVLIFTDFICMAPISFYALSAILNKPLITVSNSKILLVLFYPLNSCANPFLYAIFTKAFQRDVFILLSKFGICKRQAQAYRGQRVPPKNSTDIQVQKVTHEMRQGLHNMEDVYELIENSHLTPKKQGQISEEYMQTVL
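cAMP rise detected as CNG-channel membrane depolarization by fluorescent dye (emission 590 nm), 30 min after compound, following 60 min dye loading containing 100 uM RO 20-1724 at room temperature. Cells: TSHR/CNG HEK 293, with parental CNG HEK 293 as control.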
HEK293 cAMP cs: raises cAMP in parental HEK293 cells, TSHR agonist counter-screen; Potency, µM (top dose mostly 57.1 µM), for inactives: at the top dose activation, hits mostly activators; hit rate 2.5% among 73,000; parental HEK293 CNG cAMP sensor, membrane potential fluorescence; further: % of control where 0% means no effect; nearly all actives have a fitted effect of over 55% in size
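Parental HEK 293 cells stably expressing a cAMP-gated CNG channel were loaded with membrane potential dye containing 100 uM RO 20-1724 for 60 min. Compound added for 30 min; depolarization read as fluorescence intensity at 590 nm.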
FLuc inh: firefly luciferase inhibition; hit rate 2.2% among 72,000; P08659; AID 411; Potency, µM (highest dose often 57.1 µM), for inactives: at the top dose activity change, negative = inhibition, most hits filed as inhibitors; purified firefly luciferase, luminescence, 8 min; further: on the % scale 0 is the no-effect control and ±100 the full control effect; nearly all actives have a fitted effect of over 40% in size
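qHTS concentration-response profiling: light output of P. pyralis luciferase with luciferin and 10 uM ATP, imidazole buffer pH 7.2. Read by luminescence after 8-min room-temperature incubation.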
* marks the source's active call; other numbers are inactive results; i = inactive; ? = inconclusive; . = not tested or not shown; ! = not confirmed by another sample; [ ] = remark or other dose. Unless noted, the call rests on the fitted dose curve; in most records, active means well fitted curve in the direction sought with a large enough effect; inconclusive means small, poorly fitted or top-dose-only effect, or another doubt; inactive means no such curve, though single readings can be large; an effect the other way counts as inactive or inconclusive. Potency means the concentration at half of the fitted maximal effect.

SMILES	PK Bst	TSHR agonist	HEK293 cAMP cs	FLuc inh
c1cncc(-c2nc3cc(Cc4ccc5oc(-c6cccnc6)nc5c4)ccc3o2)c1	>57	?	-1.6%	0.3%
Cc1ccc(S(=O)(=O)NC(C)C(=O)NC2CCCCCC2)cc1 (stereo unspecified)	>57	?	?	1.9%
COc1ccc(-c2cc(C(F)(F)F)n3ncc(C(=O)NCC4CCCO4)c3n2)cc1OC (stereo unspecified)	.	.	13.3%	.
O=C(C1CCC(CNS(=O)(=O)c2cccs2)CC1)N1CCCCC1 (stereo unspecified)	>57	2.1%[11.4 µM]	11.2%	1.6%
Cc1ccc(S(=O)(=O)N2CCN(CCO)CC2)cc1-c1nnc2c3ccccc3c(C)nn12	>57	15.8µM*	8.4%	1.8%
Nc1c(Br)cc2oc(-c3ccccc3)nc2c1Br	.	.	.	-13.2%[25.5 µM]
CCOC(=O)N1CCC(NC(=O)CS(=O)(=O)Cc2nc(-c3cccc(OC)c3)oc2C)CC1	>57	12.2%	24.2%	-1.5%
CCOC(=O)c1cnc2c(-c3ccccc3)cnn2c1N	2.31*	-0.1%	4.2%	2.51µM*
COc1ccccc1N=c1oc2cc(O)ccc2cc1C(=O)NCC1CCCO1 (stereo unspecified)	2.62*	?	1.58µM*	-7.0%
CCOC(=O)Nc1cc(C)c(Cl)cc1OC	.	10.5%	10.8%	0.9%
c1ccc(OCCSc2nnc3sc4ccccc4n23)cc1	?	?	?	25.1µM*
Clc1ccc(OCCCc2nc(-c3cccnc3)no2)c(Cl)c1	>57	?	15.8µM*	1.3%
Cc1ccc(CSC2=Nc3ccccc3C3=NC(CCC(=O)NCc4ccco4)C(=O)N23)cc1 (stereo unspecified)	.	?	?	1.8%
O=C1c2ccccc2C(=O)N1CCCc1nc(-c2cccnc2)no1	>57	-0.4%	0.3%	-0.9%
OCCOCCNc1ncnc2c1cnn2-c1ccc(Cl)cc1	11*	.	.	10µM*
Cn1c(=O)c2cn(-c3ccc4c(c3)OCCO4)cc2n(C)c1=O	5.65*	5.8%	5.5%	-14.2%
O=C1CCc2c(ccc3ccccc23)O1	.	8.2%	12.3%	-0.4%
O=C(c1cc(-c2ccc(Cl)c(Cl)c2)on1)N1CCCC1	.	2.3%	-0.1%	-3.8%
CCCCn1c(SCC2CCCCO2)nc2cc(S(N)(=O)=O)ccc21 (stereo unspecified)	>57	?	?	-0.6%
COC(=O)c1ccc2c(=O)n(C3CCCCC3)c(SCC#N)nc2c1	>57	?	20µM*	0.8%
CN(Cc1ccccc1)Cc1nc2c([nH]1)c(=O)[nH]c(=O)n2C	>57	2.6%	1.9%	1.4%
COc1cccc(-c2ccc3ncnc(Nc4ccccc4)c3c2)c1	.	?	20µM*	-0.6%[2.29 µM]
O=C(NCc1ccc(Cl)cc1)C1CCCN(S(=O)(=O)c2cnc[nH]2)C1 (stereo unspecified)	.	-9.3%	1.5%	0.4%
Cc1ccc(-c2cc(C(=O)NCC3CCCO3)no2)cc1 (stereo unspecified)	i	-2.6%	3.1%	12.6µM*
CC(=O)Nc1ccc2nc(-c3cccnc3)[nH]c2c1	>57	-1.8%	-3.9%	-11.7%
SMILES	PK Bst	TSHR agonist	HEK293 cAMP cs	FLuc inh
CCN(CC)CCNc1nc2c(c(=O)[nH]c(=O)n2C)n1CC(O)COc1ccc(Cl)cc1Cl (stereo unspecified)	>57	-6.3%	-1.5%	-1.3%
O=C(NCCc1ccccn1)c1ccc(S(=O)(=O)N2CCCCCC2)cc1	>57	.	6.7%	-0.3%
COc1ccc(NC(=O)CSc2nnc(-c3ccccc3)n2Cc2ccco2)c(OC)c1	>57	27.6%	21.8%	3.0%
O=C(OCc1c(Cl)cccc1Cl)c1cccnc1	9.23*	18.7%	9.9%	1.2%
COc1ccc(-c2cc(C(=O)N3CCCc4ccccc43)no2)cc1	i	?	20µM*	15.8µM*
COc1ccccc1C(=O)Nc1c2c(nn1-c1cccc(C)c1C)CS(=O)(=O)C2	>57	?	5.01µM*	2.1%
Cn1c(Cn2c(=O)sc3ccccc32)nnc1SCC(=O)NCc1ccc(F)cc1	.	11.4%	-3.5%	0.5%
CCOc1cccc(-c2nc3cc(C)ccc3o2)c1	.	.	7.5%	7.94µM*
CCOC(=O)c1cnc(SCc2ccccc2)nc1N	.	.	16.9%	15.8µM*
CS(=O)(=O)N(CCC(=O)O)Cc1ccccc1	>57	2.5%	14.9%	-1.8%
COc1ccccc1-c1ccc2ncnc(Nc3ccccc3)c2c1	.	?	15.8µM*	-0.1%[2.29 µM]
COC(=O)[C@@]1(Cc2ccc(OC)cc2)[C@H]2c3cc(C(=O)N4CCCC4)n(Cc4cc(C)n(C)n4)c3C[C@H]2CN1C(=O)c1ccccc1	.	?	12.6µM*	.
Cc1ccc(NC(=O)c2ccccc2F)nc1	i	-3.5%	-7.1%	25.1µM*
CC(O)c1nc2ccccc2n1Cc1nnc(-c2ccc(Cl)cc2)o1 (stereo unspecified)	2.52*	15.1%	24.9%	-9.1%
Cc1ccc(-c2nc3ccccc3[nH]2)s1	.	18.1%	15.6%	5.01µM*
CC(=O)c1cccc(NC(=O)c2cc(-n3cnnc3)ccc2Cl)c1	>57	1.8%	2.4%	1.4%
O=Nc1c(-c2c(O)[nH]c3ccccc23)[nH]c2ccccc12	.	?	-104.8%	25.1µM*!
CN1c2ccccc2-c2nc3ccccc3n2C1c1ccncc1 (stereo unspecified)	>57	?	?	-2.9%
Cc1ccnc(NC(=O)CCC(=O)N(CC(=O)NC(C)(C)C)C2CCCC2)c1	>57	0.6%	10.5%	2.9%
COc1cccc2cc(C(=O)N3CCc4ccccc4C3)c(=O)oc12	>57	9.3%	7.7%	-7.5%
COc1ccc(OC)c(C2N(c3ccc(Cl)cc3)C(=O)C3CCCN32)c1 (stereo unspecified)	>57	4.0%	7.7%	1.3%
COCCN(CCOC)c1ncc(Cl)c(C(=O)c2c(C)cc3ccccn23)n1	>57	?	31.6µM*	1.0%
Cc1c(O)nc(SC2CC(=O)N(c3ccccc3)C2=O)[nH]c1=O (stereo unspecified)	>57	-3.4%	11.9%	-1.4%
Clc1ccc(Nc2ncnc3c2cnn3-c2ccccc2)cc1	.	9.1%	7.8%	?
CC1CCCN(CCC(=O)c2ccc(Br)cc2)C1 (stereo unspecified)	>57	18.9%	16.1%	0.2%
SMILES	PK Bst	TSHR agonist	HEK293 cAMP cs	FLuc inh
O=C1c2ccccc2C(=O)N1Cc1ccc2c(c1)OCO2	>57	?	?	-0.4%
COCCCNC(=O)c1ccc(N(C)S(=O)(=O)c2ccc(OC)cc2)cc1	>57	1.5%	-1.0%	3.3%
O=C(OCc1ccc(F)cc1Cl)c1ccccn1	>57	-3.1%	-3.2%	2.6%
Cn1c(SCc2nc3ccccc3n2CCO)nc2ccccc21	>57	-2.3%	-8.6%	-3.2%
COc1ccc(OC)c(C(=O)CSc2nnc(-c3cccs3)n2C)c1	>57	11.4%	0.1%	-1.0%
Nc1ccc2c(c1)CCC2=O	i	7.5%[11.4 µM]	-1.7%	12.6µM*
COC(=O)c1ccc(CSCC(=O)Nc2cc(OC)cc(OC)c2)o1	>57	-4.3%	2.2%	1.1%
Cc1ccccc1C(=O)NCc1ccncc1	>57	-4.6%	5.9%	2.4%
CCC(Oc1ccccc1)C(=O)Nc1nnc(C)s1 (stereo unspecified)	>57	-6.0%	5.3%	1.5%
O=C(Nc1ccc(N2CCCC2)c(Cl)c1)c1ccco1	.	-8.7%[11.4 µM]	-5.9%[11.4 µM]	5.01µM*
CC(C)(C)n1cnc2cc(NS(=O)(=O)c3ccc(Br)cc3)ccc21	2.47*	.	.	-0.3%[25.5 µM]
